TWEAK Fn14 block: inhibitors of TWEAK-Fn14 interaction signaling; TWEAK-stimulated Fn14 reporter cells, luciferase luminescence, 8 h; inhibition, % at 10 µM; hit rate 2% among 360,000; AID 1159606; in the data active means inhibition above about 50%
EWS-Fli inh: inhibitors of EWS/Fli oncoprotein transcriptional activity; hit rate 0.67% among 350,000; inhibition, % at 12.6 µM; A673 NR0B1-luciferase reporter, viability-normalised;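 active means mean inhibition of at least 50% after viability correction, with every replicate also passing that limit; inconclusive means mean reaches 50% but only one of two replicates passes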;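 further: firefly luciferase signal divided by Alamar Blue viability fluorescence both relative to DMSO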
LMP1 NFkB inh: inhibitors of Epstein-Barr LMP1-induced NF-kappaB reporter; LMP1-induced NF-kappaB luciferase reporter cells, luminescence; inhibition, % at 12.5 µM; hit rate 0.69% among 350,000; in the data active means inhibition above about 41%; inconclusive means no clear call, values can overlap the other calls
LGR2 antag: inhibitors of bursicon-induced Drosophila LGR2 receptor cAMP signaling; HEK293 LGR2, CRE-luciferase, bursicon-stimulated, 4 h; inhibition, % at 9.99 µM; hit rate 0.35% among 380,000; AID 720647;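 active means drop in luminescence signal, shown as inhibition above about 50% in the replicate tests, limit read from the data, passing the limit was not always enough; inconclusive means probably only some replicates passing the limit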;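 further: agonist challenge used bursicon conditioned medium at about half maximal strength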
TROY signal inh: TROY signaling inhibition | Q293 LMP1-TROYcd NF-kB luciferase reporter, 4 h | inhibition, % at 10 µM | hit rate 0.98% among 360,000;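 active means compounds whose plate-normalised and pattern-corrected inhibition of the luciferase reporter signal at the single screening dose is 50% or more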
Numbers stand for hits; 0 = inactive; ? = inconclusive; - = no result shown. Only some compounds are listed: those with a hit (about 2.6% of all), similar ones and a draw of the others.

SMILES	TWEAK Fn14 block	EWS-Fli inh	LMP1 NFkB inh	LGR2 antag	TROY signal inh
O=C(Cn1cc(CNC(=O)C2CCCCC2)nn1)Nc1cc(C(F)(F)F)ccc1Cl	0	0	42	0	0
O=C1CCCCCCCN1Cc1ccccc1	0	0	0	0	0
COc1ccc(C=Cc2ccc3ccccc3n2)c(OC)c1	0	0	45	0	0
COc1ccc(CCNC(=O)c2nnn(-c3ccccc3OC)c2N)cc1OC	0	-	0	-	0
O=C(Nc1nc2cc(Cl)ccc2s1)C1CCCN(S(=O)(=O)c2cccc3cccnc23)C1 (stereo not drawn)	84.3	-	0	-	0
CCN=C1NN=C(c2cc(C)n(Cc3ccco3)c2C)CS1	0	64.3	69.6	-	0
Cc1nc2c(C(=O)NCCC(C)C)c[nH]n2c(=O)c1Cl	0	-	0	0	0
COc1ccc(CN(C)C[C@H]2Oc3ccc(NS(=O)(=O)c4cccs4)cc3CC(=O)N([C@@H](C)CO)C[C@@H]2C)cc1	-	0	-	0	-
C[C@H]1CN([C@@H](C)CO)S(=O)(=O)c2ccc(C#Cc3cccc(F)c3)cc2O[C@@H]1CN(C)C	-	0	-	0	-
COc1ccccc1NC(=O)N[C@@H]1C=C[C@H](CC(=O)NCc2ccc(Cl)c(Cl)c2)O[C@@H]1CO	-	0	-	0	-
CC(Oc1ccc(Cl)cc1Cl)c1nc(-c2ccc(NC(=O)c3ccccn3)cc2)no1 (stereo not drawn)	53	0	0	0	0
CCc1ccc2[nH]c(=O)c(CN(CCN3CCCC3)C(=O)NC3CCCCC3)cc2c1	85	-	0	-	-
C[C@@H]1CN([C@H](C)CO)S(=O)(=O)c2ccc(-c3cccnc3)cc2O[C@H]1CN(C)C(=O)NC1CCCC1	-	0	-	0	-
CCCC(=O)N1CCN(c2ccc(NC(=O)c3ccc(Br)o3)cc2)CC1	0	-	0	-	0
CCCOc1ccc(C(=O)Nc2cccnc2)cc1	0	0	0	0	0
O=C1/C(=C\c2cc([N+](=O)[O-])ccc2O)SC(=S)N1Cc1ccc(Cl)cc1	72	0	0	0	53
CN1C(=O)c2cc(NC(=O)c3cccc(C(F)(F)F)c3)ccc2OC[C@H]2O[C@H](CC(=O)NCCN3CCCC3)CC[C@H]21	-	0	-	0	-
O=C(Nc1ccc(N2CCCC2)c(Cl)c1)c1ccco1	0	-	0	-	0
Cc1ccccc1NC(=O)c1ccc(NS(=O)(=O)c2cc(C(C)(C)C)cc(C)c2C)cc1	51.8	0	0	0	0
O=C(/C=C/c1cccc(F)c1)OCC(=O)N1CCCc2ccccc21	0	0	0	0	0
CCN(CC(=O)NCc1ccc(F)cc1)CC(=O)Nc1cc(S(=O)(=O)N(C)C)ccc1C	0	0	44	0	0
COc1ccc(C(=O)Nc2ccc3c(c2)C(=O)N(C)C[C@@H](OC)[C@@H](C)CN[C@H](C)CO3)cc1	-	0	-	0	-
O=C(N/N=C/c1cc2cc3c(cc2nc1Cl)OCCO3)c1ccccc1O	0	-	0	0	0
Cc1cccc(-n2ncc3c(N4CCCc5ccccc54)ncnc32)c1	0	-	0	-	0
COC(=O)[C@@H](NC(=O)CN=[N+]=[N-])c1ccccc1	-	0	-	-	-
SMILES	TWEAK Fn14 block	EWS-Fli inh	LMP1 NFkB inh	LGR2 antag	TROY signal inh
CCOC(=O)c1cn[nH]c1NC(=S)Nc1ccc(Cl)cc1	60.5	0	-	0	61.0
CCS(=O)(=O)N1CCC(C(=O)Oc2ccc(Br)cc2)CC1	79	0	0	0	0
Cc1ccc(-c2cc(-c3ccccc3)no2)c(O)c1	76	-	0	?	53
O=C(NNC(=S)NC1CCCCC1)c1sc2ccccc2c1Cl	0	0	0	0	76.3
Cc1cc(C(=O)COC(=O)c2ccc[nH]c2=O)c(C)n1C	0	0	0	0	0
O=C(NCC1COc2ccccc2O1)c1ccco1 (stereo not drawn)	0	-	0	-	0
COc1ccccc1C(=O)NC(=O)CSc1nnc(N)s1	0	0	42	0	0
CCCC(=O)N1CCN(c2ccc(NC(=O)c3ccc([N+](=O)[O-])o3)cc2)CC1	0	58	0	0	0
COc1ccc(OC)c(NC(=O)CSc2ncnc3c2cnn3-c2ccccc2Cl)c1	74	-	0	-	0
CNC[C@@H]1OCCCC[C@H](C)Oc2ccc(NC(=O)CCC(F)(F)F)cc2C(=O)N([C@@H](C)CO)C[C@H]1C	-	0	-	0	-
CC(=O)N1CC2(C1)[C@H](c1ccccc1)[C@@H](CO)N2C(=O)c1cnccn1	-	0	-	0	-
NC(=O)C(C(=O)/C=C/c1ccc(Cl)cc1)=C1SCCS1	51	0	0	0	0
CO[C@H]1CN(C)C(=O)c2ccc(NC(=O)Cc3ccccc3)cc2OC[C@H](C)N(C)C[C@H]1C	-	0	-	0	-
CCc1ccc(N2CC(C(=O)Nc3ccc4c(c3)OCCO4)CC2=O)cc1 (stereo not drawn)	51	0	0	0	55
CCS(=O)(=O)N[C@@H]1C=C[C@H](CC(=O)Nc2ccc(-c3ccccc3)cc2)O[C@@H]1CO	-	0	-	0	-
COc1ccc(C(C(=O)NC2CCCCC2)N(C(=O)CCl)c2ccc(C)cc2)cc1 (stereo not drawn)	57	0	47	-	0
CCCOc1ccc2cc(-c3ccccn3)c(=O)oc2c1	93.3	77.2	60.5	88.5	63.6
CCOc1ccc(C(C(=O)NCC2CCCO2)N(C(=O)c2snc(C(N)=O)c2N)c2cccc(F)c2)cc1 (stereo not drawn)	0	-	0	0	0
COCC(=O)Nc1ccc2c(c1)[C@@H]1C[C@H](CC(=O)NCc3ccccn3)O[C@H](CO)[C@@H]1O2	-	0	-	0	-
c1ccc2c(c1)CCN(c1ncnc3c1[nH]c1ccccc13)C2	85	-	0	-	0
C[C@@H]1CN([C@H](C)CO)C(=O)c2cc(NC(=O)c3ccncc3)ccc2O[C@@H](C)CCCCO[C@@H]1CN(C)Cc1ccc(C(F)(F)F)cc1	-	0	-	0	-
CCCOc1cc(N)ccc1C(=O)OCCN(CC)CC	0	0	0	0	0
O=C(N=C1c2ccccc2CN1c1cccc(Cl)c1)c1cccnc1	0	0	0	0	0
CS(=O)(=O)Nc1ccc2c(c1)[C@H]1C[C@H](CC(=O)NCc3cccc(F)c3)O[C@H](CO)[C@H]1O2	-	0	-	0	-
CC(=NNC(=S)N1CCN(c2ccccn2)CC1)c1nccs1	104.3	-	74.3	-	0
SMILES	TWEAK Fn14 block	EWS-Fli inh	LMP1 NFkB inh	LGR2 antag	TROY signal inh
CCCCN=C1NN=C(c2ccc3c(c2)OCCO3)CS1	70	0	0	0	62
Cc1ccccc1-c1ccc(C2[C@H]3CNC[C@@H]2N3S(=O)(=O)Cc2ccccc2)cc1 (stereo partly drawn)	-	-	-	0	-
COc1cccc(C2C3CN(C)CC=C3C(C#N)=C(N)C2(C#N)C#N)c1OC (stereo not drawn)	0	-	0	-	0
C[C@@H]1CCCCO[C@@H](CN(C)C(=O)Nc2ccc(C(F)(F)F)cc2)[C@H](C)CN([C@@H](C)CO)C(=O)c2cc(NC(=O)Nc3cccc4ccccc34)ccc2O1	-	0	-	0	-
CCn1c(SCC#N)nc2c(c1=O)C1(CCCC1)Cc1ccccc1-2	0	-	0	-	0
C[C@@H]1CN([C@@H](C)CO)C(=O)c2cc(NC(=O)Nc3ccc(F)cc3)ccc2O[C@H]1CN(C)C(=O)NC1CCCCC1	-	0	-	0	-
O=C(COC(=O)COc1ccc(Br)cc1)NC1CCCCCC1	0	0	0	0	79
COCCNC(=S)N(CCc1c(C)[nH]c2ccc(OC)cc12)Cc1cccnc1	0	0	42.0	0	0
